{"source": "PubChem BioAssay AID2216", "about": "(Broad Institute, 2009)", "note": "Hit rate of the full screen: of about 300,000 compounds, about 3,300 (1.1%) were called active. Inconclusive results (about 6%) are left out.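 The calls were made as follows: active = more than half of the replicate wells show a fall in the fluorescence ratio signal beyond about 16% (limit read from the data, passing the limit was not always enough); inconclusive = exactly half of the replicate wells pass the set limit; inactive = fewer than half of replicates pass the limit.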 What follows is part of a selection rich in actives, with near analogues and random picks from the rest."}
{"tested_on": "Ran GTPase (GTP-bound) - importin-beta complex", "test": "inhibitors of RanGTP-importin-beta interaction, primary screen, biochemical, FRET, CFP-Ran, YFP-importin-beta, homogeneous (AID 2216);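 also: 0% = DMSO wells and 100% = Ran loaded with GDP instead of GTP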", "conditions": "cell-free CFP-Ran/YFP-importin-beta FRET ratio; hits give high values; concentration not given here"}
{"smiles": "CCN1C(=O)[C@H]2[C@@H](c3ccc(SC4CCCCC4)c(OC)c3)N[C@@](Cc3ccccc3)(C(=O)OC)[C@H]2C1=O", "inhibition": "-1.26% (inactive)"}
{"smiles": "CCN(CC(=O)Nc1cccc(S(=O)(=O)N2CCCCC2)c1)Cc1ccccc1", "inhibition": "16.2% (active)"}
{"smiles": "Cc1cccn2c(=O)c3cc(C(=O)N4COCC4(C)C)n(C)c3nc12", "inhibition": "-4.28% (inactive)"}
{"smiles": "CCOC(=O)/C(C#N)=C/c1ccc(N2CCN(Cc3ccccc3)CC2)cc1", "inhibition": "72.8% (active)"}
{"smiles": "CCOC(=O)c1ccccc1NC(=O)c1c(N)n(C)c(=O)[nH]c1=O", "inhibition": "-1.23% (inactive)"}
{"smiles": "O=[N+]([O-])c1ncc(Br)cc1Nc1ccccc1", "inhibition": "6.49% (inactive)"}
{"smiles": "CS(=O)(=O)N(CC(=O)N1CCc2ccccc2C1)c1ccc(Br)cc1", "inhibition": "0.322% (inactive)"}
{"smiles": "CCN1C(=O)[C@H]2[C@@H](c3ccc(-c4ccc(F)cc4)cc3)N[C@@](Cc3ccccc3)(C(=O)OC)[C@H]2C1=O", "inhibition": "-2.12% (inactive)"}
{"smiles": "CCCCn1c(N)c(N(CC(C)C)C(=O)c2cccc(S(=O)(=O)N3CCN(C(C)=O)CC3)c2)c(=O)[nH]c1=O", "inhibition": "6.15% (inactive)"}
{"smiles": "Cc1ccc(C(=O)NNC(=O)c2ccncc2)cc1S(=O)(=O)N1CCCCC1", "inhibition": "-4.29% (inactive)"}
{"smiles": "Cc1cc(C)c(C)c(S(=O)(=O)N2CCN(C(=O)c3ccc4c(=O)n5c(nc4c3)CCC5)CC2)c1C", "inhibition": "0.31% (inactive)"}
{"smiles": "Cc1ccc(-n2nc3cc(Cl)c(NC(=O)c4ccco4)cc3n2)cc1", "inhibition": "-2.85% (inactive)"}
{"smiles": "CCCC1OC23CCCCC2C(C#N)(C#N)C1(C#N)C(=N)O3", "note": "(stereo not given)", "inhibition": "41.6% (active)"}
{"smiles": "COc1ccc(CNS(=O)(=O)c2cc3c4c(c2)CCN4C(=O)CC3)cc1", "inhibition": "-2.98% (inactive)"}
{"smiles": "COc1ccccc1N(C)S(=O)(=O)c1ccc(Cl)c(C(=O)Nc2ccncc2)c1", "inhibition": "-1.81% (inactive)"}
{"smiles": "O=C(c1ccc(NS(=O)(=O)c2ccc3[nH]c(=O)[nH]c3c2)cc1)N1CCCCC1", "inhibition": "0.81% (inactive)"}
{"smiles": "COc1ccc(C(=O)N/N=c2\\oc3ccccc3cc2C(N)=O)cc1", "inhibition": "4.55% (inactive)"}
{"smiles": "Cn1c(SCC(=O)c2ccccc2)ncc(C(=O)Nc2ccc(F)cc2)c1=O", "inhibition": "0.558% (inactive)"}
{"smiles": "Cc1onc(-c2c(F)cccc2Cl)c1C(=O)N(C)CC(=O)Nc1cccc(F)c1", "inhibition": "0.755% (inactive)"}
{"smiles": "Cc1ccc2nc(N3CCN(C(=O)c4ccco4)CC3)sc2c1", "inhibition": "-2.41% (inactive)"}
{"smiles": "O=C(Nc1cccc(NC(=O)c2ccccc2[N+](=O)[O-])c1)c1ccccc1Cl", "inhibition": "1.99% (inactive)"}
{"smiles": "Cc1ccccc1NC(=O)Cn1c(=O)n(CC2CCCO2)c(=O)c2ccccc21", "note": "(stereo not given)", "inhibition": "0.402% (inactive)"}
{"smiles": "COc1ccc2c(CN3CCN(S(=O)(=O)c4cccs4)CC3)cc(=O)oc2c1", "inhibition": "-2.73% (inactive)"}
{"smiles": "O=C(NCc1ccncc1)c1ccc(NS(=O)(=O)c2cccc([N+](=O)[O-])c2)cc1", "inhibition": "3.31% (inactive)"}
{"smiles": "O=C(N[C@@H](Cc1ccccc1)C(=O)OCc1ccccc1)c1nc[nH]c1C(=O)NC1CCNCC1", "inhibition": "1.19% (inactive)"}
{"smiles": "COc1ccc(C(=O)Nc2cccc(NC(=O)c3ccc(OC)cc3OC)n2)c(OC)c1", "inhibition": "3.03% (inactive)"}
{"smiles": "CCCNS(=O)(=O)c1ccc2c(c1)CCCN2C(C)=O", "inhibition": "23.9% (active)"}
{"smiles": "COc1ccc(CNC(=O)C2(CC3CC(c4ccccc4)=NO3)CCN(C(=O)c3cccc(O)c3)CC2)cc1", "note": "(stereo not given)", "inhibition": "5.15% (inactive)"}
{"smiles": "CCN1CCN(C(c2cccnc2)c2cc(Cl)c3cccnc3c2O)CC1", "note": "(stereo not given)", "inhibition": "2.34% (inactive)"}
{"smiles": "CCCCn1c(N)c(N(CC)C(=O)c2ccc(N(C)S(=O)(=O)c3ccc(C)cc3)cc2)c(=O)[nH]c1=O", "inhibition": "-4.28% (inactive)"}
{"smiles": "COc1ccc(/C=C(\\C#N)C(=O)OCC(=O)N(C)C2CCS(=O)(=O)C2)cc1", "note": "(stereo not given)", "inhibition": "1.11% (inactive)"}
{"smiles": "O=C(Nc1ccccc1-c1ccccc1)c1cccs1", "inhibition": "22.1% (active)"}
{"smiles": "COC(=O)c1ccc(SCc2ccccc2)nc1", "inhibition": "1.08% (inactive)"}
{"smiles": "O=C(CSc1n[nH]c(-c2cccs2)n1)N1CCCCC1", "inhibition": "-0.392% (inactive)"}
{"smiles": "CCc1noc(C)c1C(=O)N1CCCC(N2CCN(c3ccc(F)cc3)CC2)C1", "note": "(stereo not given)", "inhibition": "3.28% (inactive)"}
{"smiles": "O=C(NNC(=O)c1ccc(-c2ccccc2)cc1)Nc1ccccc1", "inhibition": "2.69% (inactive)"}
{"smiles": "COc1ccc(S(=O)(=O)NCCCc2ccccc2)cc1", "inhibition": "-4.52% (inactive)"}
{"smiles": "CCCCN(CCCC)CC(O)Cn1c2ccccc2c(=O)c2ccccc21", "note": "(stereo not given)", "inhibition": "114% (active)"}
{"smiles": "O=C(Nc1ccc2nc3n(c(=O)c2c1)CCCCC3)c1ccccc1Cl", "inhibition": "-0.768% (inactive)"}
{"smiles": "O=C(COC(=O)/C=C/c1ccc(OC(F)F)cc1)NC1CCCCC1", "inhibition": "-7.27% (inactive)"}
{"smiles": "Cc1cc(=O)[nH]c(SCc2ccc(Cl)cc2)n1", "inhibition": "2.35% (inactive)"}
{"smiles": "Cc1ccc(OCC(=O)Oc2ccccc2[N+](=O)[O-])cc1", "inhibition": "0.472% (inactive)"}
{"smiles": "CC1CC(=O)N(CC(=O)Nc2cccc(Cl)c2)c2ccccc2S1(=O)=O", "note": "(stereo not given)", "inhibition": "18.5% (active)"}
{"smiles": "Cc1cccc(C2c3[nH]c4ccccc4c3CCN2C(=O)c2cc(-c3cccn3C)n[nH]2)n1", "note": "(stereo not given)", "inhibition": "21.1% (active)"}
{"smiles": "CCN(CC)c1ccc2oc(=O)c(C)nc2c1", "inhibition": "-87.9% (inactive)"}
{"smiles": "O=C(NCc1ccco1)c1cccn2c(=O)c3c4c(sc3nc12)CCCC4", "inhibition": "-9.38% (inactive)"}
{"smiles": "CCN1C(=O)/C(=c2\\s/c(=C3\\Sc4ccccc4N3C)c(=O)n2C)N(C)C1=S", "inhibition": "1.12% (inactive)"}
{"smiles": "COc1ccc(NC(=O)CSc2nnc(Cc3ccccc3)c(=O)n2N)cc1", "inhibition": "-2% (inactive)"}
{"smiles": "Fc1ccccc1COc1cccc2cccnc12", "inhibition": "1.44% (inactive)"}
{"smiles": "O=C1c2ccccc2C(=O)c2c1cccc2N1CCN(C/C=C/c2ccccc2)CC1", "inhibition": "-1.77% (inactive)"}
{"smiles": "Oc1c(CN2CCN(c3ccc(F)cc3)CC2)cc(Cl)c2cccnc12", "inhibition": "24.8% (active)"}
{"smiles": "O=c1oc2cc(O)ccc2cc1-c1ccc(F)cc1", "inhibition": "149% (active)"}
{"smiles": "O=C(Cc1ccc(-n2c(=O)[nH]c3ccccc3c2=O)cc1)N1CCN(c2cccc(Cl)c2)CC1", "inhibition": "2.52% (inactive)"}
{"smiles": "COc1ccc(C2=NN(C(=O)CSc3nc(=O)n4ccc(C)cc4n3)C(c3ccc(C)cc3)C2)cc1", "note": "(stereo not given)", "inhibition": "3.51% (inactive)"}
{"smiles": "CC(=O)Nc1ccc(C(=O)/C=C/c2ccc[nH]2)cc1", "inhibition": "16.6% (active)"}
{"smiles": "COc1ccccc1-n1ccnc(SCC(=O)NC2CCCCC2)c1=O", "inhibition": "-1.18% (inactive)"}
{"smiles": "COc1cc(C(=O)NCC(=O)N2CC=C(c3ccccc3)CC2)cc(OC)c1OC", "inhibition": "0.563% (inactive)"}
{"smiles": "COc1ccc(-n2cnc3cc(C(=O)NC4CCCC4)ccc32)cc1", "inhibition": "-1.26% (inactive)"}
{"smiles": "Oc1ccc(CN2CCN(c3ncccn3)CC2)cc1", "inhibition": "-6.09% (inactive)"}
{"smiles": "CCOC(=O)c1c(NC(=S)Nc2ccccc2C)sc2c1CCC2", "inhibition": "-2.16% (inactive)"}
